Measured values as given in PubChem BioAssay AID1986 (Sanford-Burnham Center for Chemical Genomics, 2009).
Screen size: about 290,000 compounds; about 890 (0.31%) were called active. No stated cut-off is given here; in the data, active means inhibition mostly above about 52% (no sharp cut-off); inactive means mostly below about 76%. What follows is part of a selection rich in actives, with near analogues and random picks from the rest.

Experiment: inhibitors of HIV fusion peptide binding, primary screen, biochemical, uHTS, fluorescence dequenching (AID 1986)
Conditions: cell-free peptide binding, 30 min, stronger effect = higher value
[1] = measured here: repeat confirmation average inhibition, at 18.6 µM

Structure (SMILES)	inhibition (at 20 µM)	inhibition [1] [%]
FC(F)(F)c1nc2cc3nc4ccccc4[nH]c3cc2n1	3.4% (inactive)	
COc1cc(N=Cc2c(O)c3ccccc3oc2=O)c(OC)cc1Cl	73.9% (active)	196
O=C(Nc1ccnn1C1CCN(Cc2ccc(Cl)cc2)CC1)C1CCCC1	1.4% (inactive)	
CCOC(=O)c1nnn(-c2nonc2N)c1CN1CCCC1	-0.2% (inactive)	
CN(CC(=O)Nc1ccc(F)c(F)c1F)c1ncnc2sccc12	0.3% (inactive)	
COc1ccc2nc3cc(Cl)ccc3c(Nc3cc(C(C)C)c(O)cc3C)c2c1	-5.4% (inactive)	
O=C(CN1CCN(c2ccccc2F)CC1)c1c[nH]c2ccc(F)cc12	4% (inactive)	
CC1=NN(c2ccccc2)C(=O)/C1=C\c1c(C)[nH]n(-c2ccccc2)c1=O	-0.3% (inactive)	
O=C(CCCCCCCCC(=O)N/N=C/c1ccco1)N/N=C/c1ccco1	-2.2% (inactive)	
O=C(Nc1nc(-c2ccccc2)cs1)c1ccccc1NS(=O)(=O)c1ccc(F)cc1	71.5% (active)	
CCCCOC(=O)Cn1c2ccc(OC)cc2c2nc3ccccc3nc21	53.3% (active)	57.8
C=CCN=C1S/C(=C\c2ccc(N(C)C)cc2)C(=O)N1CC=C	2.1% (inactive)	
CC(/C=C1\SC(=S)N(CCCC(=O)Nc2ccc(C(=O)O)c(O)c2)C1=O)=C\c1ccccc1	56.9% (active)	
CSc1ncc(CN2CCCC(C(=O)c3ccc(C(C)(C)C)cc3)C2)cn1 (stereo not given)	2.1% (inactive)	
CCCCCCCCCCCCCCCC[n+]1ccc(C(N)=O)cc1	-14.2% (inactive)	
COc1cc(/C=C2\SC(=Nc3ccccc3OC)NC2=O)ccc1O	8.2% (inactive)	
COc1ccc(NC(=O)c2ccccc2OCc2c(C)noc2C)cc1OC	2.3% (inactive)	
Cc1ccc(Nc2nc(N)c([N+](=O)[O-])c(N3CCOCC3)n2)cc1	-3.1% (inactive)	
CCn1cnc2scc(-c3ccc(OC)cc3)c2c1=O	2% (inactive)	
CN(C)c1ccc(/C=C2\N=C(C(C)(C)C)OC2=O)cc1	28.5% (inactive)	
CCN1C(=O)/C(=C/N2CCc3ccccc3C2)SC1=S	0.4% (inactive)	
Cc1nc2c(C(=O)NCc3ccccc3Cl)c[nH]n2c(=O)c1Cl	49.3% (inactive)	
Cc1ccccc1-n1ncc2c1CC(C)(C)CC2NC(=O)c1cn[nH]c1C (stereo not given)	-0.7% (inactive)	

Structure (SMILES)	inhibition (at 20 µM)	inhibition [1] [%]
NC(=S)N/N=C/c1cccc(O)c1O	3.4% (inactive)	
COc1ccc(OC)c(/C=C2\N=C(c3ccccc3)OC2=O)c1	60.8% (active)	
O=C1C(c2cc(=O)c3ccccc3[nH]2)=C(O)c2ccccc21	-2.1% (inactive)	
O=C(O)C1Nc2c(Cl)cc(Cl)cc2C2C=CCC12 (stereo not given)	80.1% (active)	
COC(=O)c1ccc(COc2ccccc2/C=N/Nc2cccc(C(=O)O)c2)cc1	37% (inactive)	
COC(=O)c1nn(-c2ccc(OC)cc2)ccc1=O	-2.9% (inactive)	
O=C1OC(c2ccco2)=N/C1=C\c1ccc(-c2cccc(C(F)(F)F)c2)o1	55.6% (active)	164
O=C(O)c1ccc(-n2cccc2/C=N\NC(=O)c2cc3cc(Br)ccc3o2)cc1	50.1% (active)	
CC(=O)c1sc(Nc2cccc(C)c2)nc1C	0.2% (inactive)	
CCN(CC)c1ccc(/C=C(\C#N)c2nc(-c3cccs3)c(NC(C)=O)s2)cc1	122% (active)	
COc1ccc(N2CC(O)=C(c3n(C)c4ccccc4[n+]3C)C2=N)cc1	1.6% (inactive)	
O=C(c1cccnc1)N1CCN(Cc2ccc3c(c2)OCO3)CC1	2.7% (inactive)	
COc1ccc2cc(C#N)c(N3CCOCC3)nc2c1	2.4% (inactive)	
CC(C)(Oc1ccc(Cl)cc1)C(=O)Nc1ccncc1	-1.9% (inactive)	
O=C(CN1c2ccccc2S(=O)(=O)c2ccccc21)NCc1ccccc1	-0.5% (inactive)	
CCOC(=O)c1ccc(N=C2SC(C(=O)NC)CC(=O)N2Cc2ccc(F)cc2)cc1 (stereo not given)	0.9% (inactive)	
O=C1OC(c2ccc(F)cc2)=C/C1=C\c1ccc(O)cc1	1.8% (inactive)	
COc1cccc(/C=C2\Oc3cc(OCC(=O)N4Cc5ccccc5C[C@H]4C(=O)O)ccc3C2=O)c1	64.4% (inactive)	40.9
O=C(O)c1ccccc1-c1ccc(/C=c2\sc3nc4cc(Br)cnc4n3c2=O)o1	56.9% (inactive)	28.9
CN(C)c1ccc(/C=C2\CCC/C(=C\c3ccccc3)C2=O)cc1	80.8% (active)	70.4
Cc1cc(C)cc(OCC(=O)Nc2nc(-c3cccnc3)cs2)c1	-0.2% (inactive)	
O=C(N/N=C/c1ccncc1)c1cccs1	-1.5% (inactive)	
Clc1ccc(-c2nnc(Sc3nc4ccccc4o3)c3ccccc23)cc1	-0.2% (inactive)	

Structure (SMILES)	inhibition (at 20 µM)	inhibition [1] [%]
Cc1cccn2cc(CCNC(=O)c3ccco3)nc12	-0.6% (inactive)	
Nc1c(C(=O)N/N=C/c2ccc(F)cc2)oc2nc(-c3ccccc3)cc(-c3ccco3)c12	44.8% (inactive)	
Cc1cccn2c(=O)c3cc(C(=O)NCCCOC(C)C)sc3nc12	1% (inactive)	
CC(C)(C)C(=O)N=C1SC2CS(=O)(=O)CC2N1c1ccc2c(c1)OCO2 (stereo not given)	-0.3% (inactive)	
Cc1ccc(/C=C2/SC(=S)N(C3CCCCC3)C2=O)o1	32.1% (inactive)	
NC(=O)c1sc2nnc(-c3ccccc3)c(-c3ccccc3)c2c1N	1.6% (inactive)	
CC(C)C1Nc2ccc(C(=O)O)cc2C2C=CCC21 (stereo not given)	50.1% (active)	
CCOC1OC2C(CO)OC(n3cnc4c(N)ncnc43)C2O1 (stereo not given)	1.6% (inactive)	
O=c1c(-c2ccccc2)coc2c(CN3CCCCC3)c(O)ccc12	0.2% (inactive)	
CCN(CC)CCN(Cc1cc2cc3c(cc2[nH]c1=O)OCCO3)C(=S)NC	2.5% (inactive)	
O=C(CN1C(=O)/C(=C/c2ccco2)SC1=S)Nc1ccc(O)c(C(=O)O)c1	58.3% (active)	
COC(=O)CC1COc2ccccc2N1C(=O)c1ccc(Cl)cc1 (stereo not given)	-3% (inactive)	
CC(=O)Nc1cccc(NC(=O)CSc2ncc(-c3ccccc3)[nH]2)c1	0.5% (inactive)	
O=C(Nc1ccn(Cc2ccccc2F)n1)c1ccc(COc2ccc(Br)cc2)cc1	-0.1% (inactive)	
Cc1snc(SCc2cccc(Cl)c2)c1C#N	-1.1% (inactive)	
Cc1cc(/C=C2/C(=N)N3C(=NC2=O)SN=C3S(C)(=O)=O)c(C)n1-c1ccccc1F	60.2% (active)	
CC(C)P(=O)(Cc1cccc(C#N)c1)C(C)C	3.5% (inactive)	
CCN(CC)c1ccc(/C=C(/C#N)C(=O)NC(C)C)o1	113% (active)	
Cc1cc(/C=C(/C#N)c2nc3ccccc3[nH]2)c(C)n1-c1ccccc1C(=O)O	9.7% (inactive)	
Nc1ccc(Cc2ccc(N)c(O)c2)cc1O	52.4% (active)	
Cc1ccc(CN(C(=O)c2ccccc2[N+](=O)[O-])C2CCS(=O)(=O)C2)o1 (stereo not given)	0.4% (inactive)	
N#CC1=C(N)n2c(s/c(=C\c3cccs3)c2=O)=C(C#N)C1c1cccs1 (stereo not given)	74.8% (active)	
O=C(O)CCCN1C(=O)/C(=C\c2ccco2)SC1=S	53% (inactive)	3.5

Structure (SMILES)	inhibition (at 20 µM)	inhibition [1] [%]
O=C(O)CCn1cc(/C=C\C(=O)c2ccc(Cl)cc2)c(-c2cccc(Br)c2)n1	60.3% (active)	
COc1ccc2c(CC(=O)Nc3ccc(N4CCOCC4)cc3)coc2c1	-1.8% (inactive)	
O=c1cc(C(F)(F)F)nc(-c2cccnc2)[nH]1	-1.2% (inactive)	
CC(C)CNC(=O)c1cccc(NC(=O)c2ccco2)c1	-0.6% (inactive)	
O=C(CN1CCN(c2ccc(F)cc2)CC1)Nc1ccc(S(=O)(=O)N2CCOCC2)cc1	0.3% (inactive)	
CCN(c1ccccc1)S(=O)(=O)c1ccc(OCC(=O)Nc2cc(C)on2)cc1	-4% (inactive)	
COc1ccccc1CNC(=O)C1CC(c2ccccc2C(F)(F)F)=NO1 (stereo not given)	0.6% (inactive)	
NC(=O)C[n+]1cccc2ccccc21	1.3% (inactive)	
COc1ccc(-n2c(O)c(/C=N/n3cnnc3)c3ccccc3c2=O)cc1	-1% (inactive)	
O=C1c2ccsc2SCCN1Cc1c(F)cccc1Cl	-0.5% (inactive)	
C[n+]1ccc(/C=C/c2c[nH]c3ccc(F)cc23)cc1	77.8% (active)	85.8
O=C(CC1Nc2cccc3cccc(c23)NC1=O)Nc1ccc(F)cc1 (stereo not given)	59.6% (inactive)	-0.8
COCCCN(C(=S)NC(=O)C(C)(C)C)c1c(N)n(Cc2ccccc2)c(=O)[nH]c1=O	-2.2% (inactive)	
COc1ccc(/C=N/N=C2/NC(=O)C(CC(=O)O)S2)cc1OCc1ccc(Cl)cc1Cl (stereo not given)	50.6% (inactive)	47.2
CCOC(=O)/C(=C\C=C1/Sc2ccccc2N1CC)C(C)=O	150% (inactive)	
Cc1ccc(NC(=O)c2ccc3nsnc3c2)c(Cl)c1	1.6% (inactive)	
N#Cc1c(N)sc2c1CCN(CCc1ccccc1)C2	8.1% (inactive)	
COc1cc(/C=C2\C(=O)NN(c3ccccc3)C2=O)cc([N+](=O)[O-])c1O	32.8% (inactive)	
O=C(O)c1ccc(COc2ccccc2/C=C2\NC(=O)N(Cc3ccc(F)cc3)C2=O)cc1	37.2% (inactive)	
COc1cc(/C=C2/C(=N)N3C(=NC2=O)SN=C3S(C)(=O)=O)ccc1OS(=O)(=O)c1ccc(C)cc1	72.4% (active)	
Cc1ccccc1/C=C1\SC(=S)N(/N=C/c2cc([N+](=O)[O-])ccc2O)C1=O	26.8% (inactive)	
